# From PubChem BioAssay (NCI)
# The panel holds about 83,000 compounds, 20% with a hit somewhere; the sample as a whole holds those more often.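 Results are percent growth after 48 hours of single-concentration exposure. 100 means growth as in untreated cells, lower positive values show inhibition; negative values down to -100 show cell death.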 Values without a mark were called inactive. Active and inactive are the calls of the source. How the source made its calls: active means growth percent below 10; inactive means the rest.
# How the values were obtained:
# Experiment in all cases: NCI-60 one-dose screen, 48 h (100 = growth as untreated, 0 = no growth, -100 = all killed)
# HCT-15 colon = test system: HCT-15 colon
# HT29 colon = test system: HT29 colon
# SNB-75 CNS = test system: SNB-75 CNS
# SNB-19 CNS = test system: SNB-19 CNS
# PC-3 prostate = test system: PC-3 prostate
# SK-MEL-5 melanoma = test system: SK-MEL-5 melanoma
# UACC-62 melanoma = test system: UACC-62 melanoma
# LOX IMVI melanoma = test system: LOX IMVI melanoma
# SK-MEL-28 melanoma = test system: SK-MEL-28 melanoma
# EKVX NSCLC = test system: EKVX NSCLC
# SN12C renal = test system: SN12C renal
# UO-31 renal = test system: UO-31 renal
# TK-10 renal = test system: TK-10 renal
# ACHN renal = test system: ACHN renal
# CAKI-1 renal = test system: CAKI-1 renal
# CCRF-CEM leukemia = test system: CCRF-CEM leukemia
# U251 CNS = conditions: 10 µM unless noted
# SK-MEL-2 melanoma = conditions: 10 µM unless noted
# A498 renal = conditions: 10 µM unless noted
# MOLT-4 leukemia = conditions: 10 µM unless noted
smiles,measurement,setting,value
CC/C(=C(\c1ccc(O)cc1)c1ccc(OCCN(C)C(=O)CCOCCNC(=O)c2ccc3c(c2)CN([C@@H]2CCC(=O)NC2=O)C3=O)cc1)c1ccccc1,growth,HCT-15 colon; 1 µM,110%
same,growth,HCT-15 colon; 10 µM,103%
same,growth,HT29 colon; 1 µM,95%
same,growth,HT29 colon; 10 µM,89%
same,growth,SNB-75 CNS; 1 µM,59%
same,growth,SNB-75 CNS; 10 µM,64.2%
same,growth,SNB-19 CNS; 1 µM,92.7%
same,growth,SNB-19 CNS; 10 µM,90.1%
same,growth,PC-3 prostate; 1 µM,54.2%
same,growth,PC-3 prostate; 10 µM,52.9%
same,growth,SK-MEL-5 melanoma; 1 µM,95.4%
same,growth,SK-MEL-5 melanoma; 10 µM,87.9%
same,growth,UACC-62 melanoma; 1 µM,95.9%
same,growth,UACC-62 melanoma; 10 µM,95%
same,growth,LOX IMVI melanoma; 1 µM,104%
same,growth,LOX IMVI melanoma; 10 µM,94.4%
same,growth,SK-MEL-28 melanoma; 1 µM,102%
same,growth,SK-MEL-28 melanoma; 10 µM,102%
same,growth,EKVX NSCLC; 1 µM,100%
same,growth,EKVX NSCLC; 10 µM,89.1%
same,growth,SN12C renal; 1 µM,91.3%
same,growth,SN12C renal; 10 µM,95.7%
same,growth,UO-31 renal; 1 µM,91.9%
same,growth,UO-31 renal; 10 µM,89.9%
same,growth,TK-10 renal; 1 µM,99%
same,growth,TK-10 renal; 10 µM,88.5%
same,growth,ACHN renal; 1 µM,103%
same,growth,ACHN renal; 10 µM,106%
same,growth,CAKI-1 renal; 1 µM,101%
same,growth,CAKI-1 renal; 10 µM,94.5%
same,growth,CCRF-CEM leukemia; 1 µM,24.5%
same,growth,CCRF-CEM leukemia; 10 µM,26.1%
COc1ccc2[nH]c(O)c(N=Nc3nc(-c4ccc(Br)cc4)cs3)c2c1,growth,HCT-15 colon; 10 µM unless noted,2.5% (active)
same,growth,HT29 colon; 10 µM unless noted,12.8%
same,growth,SNB-75 CNS; 10 µM unless noted,-41.4% (active)
same,growth,SNB-19 CNS; 10 µM unless noted,36.4%
same,growth,U251 CNS,-39.5% (active)
same,growth,PC-3 prostate; 10 µM unless noted,21%
same,growth,SK-MEL-5 melanoma; 10 µM unless noted,35.1%
same,growth,UACC-62 melanoma; 10 µM unless noted,18.7%
same,growth,LOX IMVI melanoma; 10 µM unless noted,4.53% (active)
same,growth,SK-MEL-28 melanoma; 10 µM unless noted,15.4%
same,growth,SK-MEL-2 melanoma,21.1%
same,growth,EKVX NSCLC; 10 µM unless noted,6.08% (active)
same,growth,SN12C renal; 10 µM unless noted,-46.4% (active)
same,growth,UO-31 renal; 10 µM unless noted,0.841% (active)
same,growth,TK-10 renal; 10 µM unless noted,33.4%
same,growth,ACHN renal; 10 µM unless noted,-64.2% (active)
same,growth,CAKI-1 renal; 10 µM unless noted,2.6% (active)
same,growth,A498 renal,-78% (active)
same,growth,CCRF-CEM leukemia; 10 µM unless noted,14.7%
same,growth,MOLT-4 leukemia,-17.7% (active)
CC1=C(C(=O)OC(C)C)C(c2ccc(O)cc2)NC(=O)N1 (configuration not stated),growth,HCT-15 colon; 10 µM unless noted,105%
same,growth,HT29 colon; 10 µM unless noted,107%
same,growth,SNB-75 CNS; 10 µM unless noted,115%
same,growth,SNB-19 CNS; 10 µM unless noted,95%
same,growth,U251 CNS,103%
same,growth,PC-3 prostate; 10 µM unless noted,92.1%
same,growth,SK-MEL-5 melanoma; 10 µM unless noted,107%
same,growth,UACC-62 melanoma; 10 µM unless noted,95.4%
same,growth,LOX IMVI melanoma; 10 µM unless noted,98%
same,growth,SK-MEL-28 melanoma; 10 µM unless noted,112%
same,growth,SK-MEL-2 melanoma,96.5%
same,growth,EKVX NSCLC; 10 µM unless noted,96.1%
same,growth,SN12C renal; 10 µM unless noted,106%
same,growth,UO-31 renal; 10 µM unless noted,92.2%
same,growth,TK-10 renal; 10 µM unless noted,90.2%
same,growth,ACHN renal; 10 µM unless noted,106%
same,growth,CAKI-1 renal; 10 µM unless noted,95.3%
same,growth,A498 renal,113%
same,growth,CCRF-CEM leukemia; 10 µM unless noted,93.9%
same,growth,MOLT-4 leukemia,97.8%
